Our source for the growth values is PubChem BioAssay (NCI).

About 83,000 compounds went through this panel and 20% of them were active in at least one assay; those are over-represented in the sample as a whole.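 Negative percent growth values reflect cell death: -40 means 40% of the cells present at the start died, and -100 means all died.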 Unmarked numbers belong to inactive results. Active and inactive are the calls of the source. How the source made its calls: active means growth percent below 10; inactive means the rest.

Some test systems named below: RPMI-8226 leukemia; OVCAR-8 ovarian; OVCAR-5 ovarian; OVCAR-4 ovarian; SK-OV-3 ovarian; IGROV1 ovarian; OVCAR-3 ovarian; HS 578T breast; NCI/ADR-RES ovarian; T-47D breast; MDA-MB-435 melanoma; SW-620 colon; MCF7 breast; HCT-116 colon; HCC-2998 colon; KM12 colon.
What all share (experiment): NCI-60 one-dose screen, 48 h (100 = growth as untreated, 0 = no growth, -100 = all killed)
What all share (conditions): 10 µM

For the compound `COc1cc(CNc2ccccc2C(=O)N2CCN(C(=O)c3cc(-c4cc(OC)c(OC)c(OC)c4)n4nc(-c5ccccc5)cc4n3)CC2)cc(OC)c1OC`, the growth in the experiment with RPMI-8226 leukemia is 52.1%; in the experiment with OVCAR-8 ovarian it was 65.1%; in the experiment on OVCAR-5 ovarian, 88.1%; in the experiment with OVCAR-4 ovarian it was 61.5%; with SK-OV-3 ovarian, 59.9%; in the experiment on IGROV1 ovarian, 44.7%. Besides, the growth is 4.83% (active) in the experiment with OVCAR-3 ovarian; 42.9% in the experiment on HS 578T breast; 15.6% with NCI/ADR-RES ovarian; 60.6% in the experiment with T-47D breast; -47.6% (active) with MDA-MB-435 melanoma; 26.3% with SW-620 colon. The growth in the experiment on MCF7 breast was 6.61% (active); in the experiment with HCT-116 colon it was 21.6%; in the experiment on HCC-2998 colon it was 40.3%; in the experiment on KM12 colon, 17.8%.

Turning to `COc1cccc(C(=O)Nc2ccc(CN3CCc4nc5cc(OC)c(OC)cc5cc43)cc2)c1`, the growth in the experiment with RPMI-8226 leukemia is 40%; in the experiment with OVCAR-8 ovarian, 46.8%; with OVCAR-5 ovarian, 64.8%; with OVCAR-4 ovarian it was 57.1%; with SK-OV-3 ovarian, 74.2%; in the experiment with IGROV1 ovarian it was 31.8%. The growth in the experiment with OVCAR-3 ovarian was 53.1%; in the experiment on HS 578T breast, 61.2%; in the experiment on NCI/ADR-RES ovarian it was 47.1%; with T-47D breast, 32.4%; with MDA-MB-435 melanoma, 39.5%; in the experiment with MCF7 breast, 12%. For the same compound, the growth is 38.9% in the experiment on HCT-116 colon, 14.1% in the experiment on HCC-2998 colon and 16.4% in the experiment on KM12 colon.

Regarding `CC/C(C)=C(\C)C(=O)O`, the growth in the experiment with RPMI-8226 leukemia was 107%; with OVCAR-8 ovarian it was 103%; in the experiment on OVCAR-5 ovarian, 112%; with OVCAR-4 ovarian, 118%; with SK-OV-3 ovarian, 91.9%; in the experiment with IGROV1 ovarian it was 104%. The growth in the experiment with OVCAR-3 ovarian was 105%; in the experiment on HS 578T breast, 100%; in the experiment with NCI/ADR-RES ovarian, 108%; in the experiment on T-47D breast, 100%; in the experiment on MDA-MB-435 melanoma it was 99.1%; in the experiment with SW-620 colon, 105%. Moreover, the growth in the experiment with MCF7 breast was 98.6%; in the experiment with HCT-116 colon, 109%; in the experiment on HCC-2998 colon, 108%; in the experiment with KM12 colon, 103%.

Consider `Cc1cc(Cl)nc(N(CCCNc2ccnc3cc(Cl)ccc23)Cc2cccs2)n1`, for which the growth with RPMI-8226 leukemia is -48.5% (active); in the experiment with OVCAR-8 ovarian, 7.5% (active); with OVCAR-5 ovarian, 31.8%; with OVCAR-4 ovarian, 11%; with SK-OV-3 ovarian it was 46.3%; with IGROV1 ovarian it was 6.77% (active). For the same compound, the growth was 25.9% with OVCAR-3 ovarian; 48.6% with HS 578T breast; 0.179% (active) in the experiment with NCI/ADR-RES ovarian; -2.57% (active) in the experiment on T-47D breast; 3.55% (active) in the experiment with MDA-MB-435 melanoma; 11.8% with SW-620 colon. The growth was 10.7% in the experiment on MCF7 breast, 3.08% (active) in the experiment with HCT-116 colon, 0.165% (active) with HCC-2998 colon and 12.8% in the experiment on KM12 colon.

Turning to `CCN1CCN(c2nc3ccccc3c3c(=O)c4ccccc4sc23)CC1`, the growth in the experiment with RPMI-8226 leukemia is 53.8%; with OVCAR-8 ovarian it was 36.9%; in the experiment on OVCAR-5 ovarian, 68.7%; in the experiment on OVCAR-4 ovarian it was 55.2%; in the experiment with SK-OV-3 ovarian it was 59.9%; with IGROV1 ovarian, 36.3%. In addition, the growth in the experiment on OVCAR-3 ovarian is 60.7%; in the experiment on HS 578T breast, 52.6%; with NCI/ADR-RES ovarian, 37.8%; in the experiment on T-47D breast it was 54.5%; in the experiment with MDA-MB-435 melanoma, 47.9%; in the experiment on SW-620 colon, 24%. For the same compound, the growth in the experiment on MCF7 breast is 28.3%; in the experiment with HCT-116 colon, 27.5%; with HCC-2998 colon, 57.2%; in the experiment with KM12 colon, 36.1%.

In the case of `Cc1ccc(N=Nc2c(N)nc(N)[nH]c2=O)cc1C`, the growth is 97.8% with RPMI-8226 leukemia; 104% with OVCAR-8 ovarian; 105% with OVCAR-5 ovarian; 105% with OVCAR-4 ovarian; 99.2% with SK-OV-3 ovarian; 92.6% with IGROV1 ovarian. The growth with OVCAR-3 ovarian was 110%; in the experiment on HS 578T breast it was 108%; in the experiment on NCI/ADR-RES ovarian it was 103%; in the experiment with T-47D breast it was 96%; in the experiment with MDA-MB-435 melanoma it was 95.1%; in the experiment on MCF7 breast, 94.4%. In addition, the figures for the growth in the experiment with HCT-116 colon, with HCC-2998 colon and in the experiment with KM12 colon were 96.8%, 113% and 111%, respectively.

Regarding `COc1cc(-c2cc(C(=O)N3CCN(C(=O)c4ccccc4NCc4ccco4)CC3)nc3cc(-c4ccccc4)nn23)cc(OC)c1OC`, the growth in the experiment on RPMI-8226 leukemia was 21.3%; in the experiment on OVCAR-8 ovarian, 39.5%; in the experiment on OVCAR-5 ovarian, 64.1%; with OVCAR-4 ovarian, 68.6%; with SK-OV-3 ovarian it was 27.3%; with IGROV1 ovarian, 23%. Besides, the growth in the experiment on OVCAR-3 ovarian is -37.8% (active); in the experiment with HS 578T breast it was 36.5%; in the experiment with NCI/ADR-RES ovarian, 6.24% (active); with T-47D breast, 50.9%; in the experiment with MDA-MB-435 melanoma it was -34.6% (active); in the experiment on SW-620 colon it was 14.2%. Also, the growth was 16.3% with MCF7 breast, 20% in the experiment on HCT-116 colon, 66.3% in the experiment on HCC-2998 colon and 13.1% in the experiment with KM12 colon.

As to `CCCCCC(=O)c1ccc(OCCCN2CCN(C(=O)OCC)CC2)cc1`, the growth with RPMI-8226 leukemia is 48.6%; in the experiment with OVCAR-8 ovarian it was 104%; in the experiment with OVCAR-5 ovarian it was 86%; with OVCAR-4 ovarian, 85.1%; in the experiment on SK-OV-3 ovarian, 104%; in the experiment with IGROV1 ovarian it was 112%. Further, the growth was 104% with OVCAR-3 ovarian; 102% in the experiment with HS 578T breast; 83.3% with NCI/ADR-RES ovarian; 88.1% with T-47D breast; 98.8% in the experiment on MDA-MB-435 melanoma; 93.2% with SW-620 colon. The growth is 93% with MCF7 breast, 75.6% in the experiment on HCT-116 colon, 96.9% in the experiment with HCC-2998 colon and 94.4% in the experiment on KM12 colon.

`Nc1nc(N)c(NC(=O)CNc2ccc(C(=O)O)cc2)c(N)n1`: the growth in the experiment on RPMI-8226 leukemia was 98%; in the experiment on OVCAR-8 ovarian, 105%; in the experiment on OVCAR-5 ovarian, 108%; with OVCAR-4 ovarian, 104%; in the experiment with SK-OV-3 ovarian it was 107%; in the experiment on IGROV1 ovarian it was 118%. In addition, the growth with OVCAR-3 ovarian was 118%; in the experiment with HS 578T breast it was 103%; in the experiment on NCI/ADR-RES ovarian, 123%; in the experiment with T-47D breast, 94.6%; in the experiment with MDA-MB-435 melanoma it was 105%; with SW-620 colon, 105%. The growth was 91.3% in the experiment with MCF7 breast, 113% with HCT-116 colon, 107% with HCC-2998 colon and 114% in the experiment on KM12 colon.

For the compound `COc1ccc(/C=C/C(=O)Nc2ccc(-c3nc4ccc(OC)cc4s3)cc2)cc1`, the growth was 96.4% in the experiment with RPMI-8226 leukemia; 106% in the experiment on OVCAR-8 ovarian; 108% in the experiment on OVCAR-5 ovarian; 128% in the experiment on OVCAR-4 ovarian; 104% in the experiment with SK-OV-3 ovarian; 118% with IGROV1 ovarian. The growth is 124% in the experiment on OVCAR-3 ovarian; 108% with HS 578T breast; 101% with NCI/ADR-RES ovarian; 101% with T-47D breast; 102% with MDA-MB-435 melanoma; 114% in the experiment on SW-620 colon. The growth with MCF7 breast was 85.3%; with HCT-116 colon it was 105%; with HCC-2998 colon it was 110%; with KM12 colon, 111%.
